The results in this text go back to PubChem BioAssay AID488969 (Vanderbilt High Throughput Screening Facility, 2010).

Structures are written as SMILES. Whole data set: some 110,000 compounds, median “z-score” near -0.1, cut for the highest 2% near 2. This excerpt belongs to a sample that is enriched for the highest values. The source made the active and inactive calls.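 Rule for the calls: active = z-score in the third read window above 3 or below -3; inactive = the rest.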

Sequence of Metabotropic glutamate receptor 8 (Rattus norvegicus) (P70579 whole entry, looked up): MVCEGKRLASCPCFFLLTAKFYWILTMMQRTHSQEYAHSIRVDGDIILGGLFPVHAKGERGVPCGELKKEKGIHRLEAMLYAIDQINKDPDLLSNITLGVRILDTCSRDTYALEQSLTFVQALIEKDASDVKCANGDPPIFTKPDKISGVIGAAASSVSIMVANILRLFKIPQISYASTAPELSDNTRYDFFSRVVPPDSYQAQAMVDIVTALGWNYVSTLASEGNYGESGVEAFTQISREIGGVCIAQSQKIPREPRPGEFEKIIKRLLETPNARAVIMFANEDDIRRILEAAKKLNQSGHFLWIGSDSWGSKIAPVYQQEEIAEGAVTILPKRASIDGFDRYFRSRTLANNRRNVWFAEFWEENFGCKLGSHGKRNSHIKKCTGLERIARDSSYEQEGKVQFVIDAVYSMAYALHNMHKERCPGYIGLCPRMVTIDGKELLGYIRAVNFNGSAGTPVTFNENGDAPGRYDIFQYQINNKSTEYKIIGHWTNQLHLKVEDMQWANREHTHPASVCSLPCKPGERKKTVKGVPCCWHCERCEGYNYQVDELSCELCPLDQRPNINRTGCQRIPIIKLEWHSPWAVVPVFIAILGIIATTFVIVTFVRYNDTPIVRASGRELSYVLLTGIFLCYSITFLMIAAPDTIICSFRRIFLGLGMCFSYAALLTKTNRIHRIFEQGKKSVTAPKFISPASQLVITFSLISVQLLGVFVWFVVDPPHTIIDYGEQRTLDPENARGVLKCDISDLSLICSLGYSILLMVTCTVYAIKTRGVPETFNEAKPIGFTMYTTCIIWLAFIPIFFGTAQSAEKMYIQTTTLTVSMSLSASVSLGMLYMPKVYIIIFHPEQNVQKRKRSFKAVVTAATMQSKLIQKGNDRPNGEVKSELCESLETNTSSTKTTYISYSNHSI

The assay has as its target Metabotropic glutamate receptor 8 (Rattus norvegicus) (UniProt P70579). The assay can be described thus: rat mGluR8 modulators via GIRK flux, primary screen, cell-based, thallium flux, HTS (AID 488969). Particulars: HEK293 rat mGluR8, GIRK (G protein-gated inwardly rectifying potassium channel) thallium flux, FluoZin2; at 10 µM; stronger effect = higher value; submaximal glutamate (EC20) added with thallium.
`O=C(CSCc1ccc(F)cc1)Nc1ccccc1` showed a z-score of 0.0848.

For the compound `Cc1ccc(C)c2[nH]c(=O)c(CN(CCN3CCCC3)C(=O)Nc3ccc(F)cc3)cc12`, the z-score was 0.644.

Compound `CCC(CC)c1nnc(NC(=O)Oc2ccccc2)s1` showed a z-score of -0.366.

As for `CC(=O)c1c(N)[nH]c(-c2ccccc2)nc1=S`, the z-score was 1.28.

Consider `CCOC(=O)C1=C(C)Nc2nc(SCc3cccnc3)nn2C1c1ccc(OC)cc1` (stereo not given), for which the z-score is 0.463.

In the case of `CC1CC(C)CN(CCCn2c(=S)[nH]c3ccccc3c2=O)C1` (stereo not given), the z-score was 14.4 (active).

In the case of `O=C(CSc1nc(-c2ccco2)cc(C(F)(F)F)n1)NCCc1ccccc1`, the z-score amounted to 0.104.

`COc1cc(-c2nnc(-c3cc(OC)c(OC)c(OC)c3)o2)cc(OC)c1OC` gave a z-score of -1.02.

Consider `Cc1cc(NC(=O)CSc2nnc(-c3cccnc3)n2C)no1`, for which the z-score worked out at 0.0216.

Compound `O=C1NC(=Nc2cccc(Cl)c2)SC1Cc1cccc(Cl)c1Cl` (stereo not given) showed a z-score of -0.324.

`CCN(CC)CCn1c(SCC(=O)NCc2ccco2)nc2c(sc3ccccc32)c1=O` displayed a z-score of -0.759.

Consider `CC(C)CCn1c(SCC#N)nc2c(sc3ccccc32)c1=O`, for which the z-score is 5.93 (active).

As for `CC1(C)CN=C(N2CCN(c3ncnc4sc5c(c34)CCCC5)CC2)S1`, the z-score was 5.02 (active).

`O=C(NCc1ccccc1)/C(=N\O)c1ccccc1`: the z-score is 0.503.

Compound `COc1cc2cc(C(N)=O)c(N)nc2cc1OC` returned a z-score of -0.0702.

In the case of `CSc1ccc(/C=c2\s/c(=C\C(=O)C(C)(C)C)n(CC(=O)NCCC3=CCCCC3)c2=O)cc1`, the z-score is -0.0802.

Compound `Cc1nc2ccc(S(=O)(=O)NCC(=O)N3CCCCC3)cc2s1` had a z-score of -0.09.

For the compound `Cc1nn(-c2cc(C)c3ccccc3n2)c2c1CCC2`, the z-score amounted to 0.557.

With `O=C(NNC(=O)c1ccc(Cl)cc1Cl)c1ccncc1`, the z-score turned out to be 0.97.

Compound `Cc1ccc(C(=O)COC(=O)c2n[nH]c(=O)c3ccccc23)cc1` registered a z-score of -0.454.

`O=C(C1CCCN(Cc2ccccc2)C1)N1CCCCC1` (stereo not given) displayed a z-score of 0.122.

`NS(=O)(=O)c1ccc(CCNC(=O)C2CCN(S(=O)(=O)c3cnc[nH]3)CC2)cc1` gave a z-score of -0.00955.

In turn, `COc1ccc(OCC(=O)Nc2ccccc2OC(F)F)cc1` returned a z-score of 2.69.

In turn, `Cc1ccc(-c2nnc(CSc3nnc(C)s3)o2)cc1` registered a z-score of 0.552.

The compound `Cc1cc(C)nc(NC(=O)c2ccc(C)c([N+](=O)[O-])c2)n1` had a z-score of -0.0674.

Compound `S=c1[nH]nc(COc2ccc(Cl)cc2)n1C1CCCCC1` came in with a z-score of 1.31.

Regarding `Cc1ccc(N=Cc2cc3c(cc2O)OC(N)=C(C#N)C3c2ccccc2)cc1` (stereo not given), the z-score was 6.28 (active).

As to `Cc1ccc(C)c(NC(=O)CSc2nnc(CCNC(=O)OC(C)(C)C)o2)c1`, the z-score is 0.761.

Take `CCCC1CC(CSC(=N)N)OC1=O` (stereo not given): the z-score was -0.478.

As to `Cc1nn(CCC#N)c(NC(=O)c2ccc(Cl)cc2Cl)c1P(=O)(Nc1ccc([N+](=O)[O-])cc1)N1CCOCC1` (stereo not given), the z-score was -0.0204.

Turning to `C=CCSc1nc2sc3c(c2c(=O)n1CC=C)CCc1ccccc1-3`, the z-score came out at -0.139.

With `Cc1ccc(C2C3=C(NCCN=C3c3ccccc3)C(=O)N2c2ccccc2)cc1` (stereo not given), the z-score was 3.18 (active).

The compound `CCCCOC(=O)CNc1n[nH]c(=S)[nH]c1=O` had a z-score of 0.182.

The compound `O=C(NC(=S)Nc1ccc(N2CCOCC2)c(Cl)c1)C(c1ccccc1)c1ccccc1` showed a z-score of 0.604.

With `C=CCONC(=O)c1cc(OCC(F)(F)F)ccc1OCC(F)(F)F`, the z-score came out at -0.0898.

As to `COc1ccc(Cl)cc1NC(=O)NC(C)c1ccncc1` (stereo not given), the z-score is -0.275.

`Cc1ccc(S(=O)(=O)N2CCN(C3CC(=O)N(Cc4ccccc4)C3=O)CC2)cc1C` (stereo not given) displayed a z-score of -0.767.

In the case of `O=C(NC1CCCCC1)C12CC3CC(C1)CC(n1cncn1)(C3)C2`, the z-score is -0.163.

On to `O=C(Cn1nnc(-c2ccccc2F)n1)Nc1ccc2c(c1)OCO2`, for which the z-score was 2.41.

Compound `CCCCn1c(SCC(=O)Nc2cc(C)on2)nc2ccccc2c1=O` came in with a z-score of -1.45.

In turn, `CN(C)CCCOC(=O)c1ccccc1Cl` returned a z-score of 0.35.

Consider `CC(C)c1cc(C(F)(F)F)n2nc(C(=O)Nc3ccc4c(c3)OCO4)cc2n1`, for which the z-score is 4.57 (active).

As to `O=C(Nc1cnn(C23CC4CC(CC(C4)C2)C3)c1)c1cc(-c2ccccc2)on1`, the z-score was 0.107.

On to `CCOc1ccc(-c2nc(-c3ccc(OC)c(OC)c3)no2)cc1OCC`, for which the z-score was 4.75 (active).

With `O=C(CNC(=S)NC(=O)c1ccccc1)c1ccccc1`, the z-score is 0.079.

As for `NS(=O)(=O)c1ccc(S(=O)(=O)N2CCCC2)cc1`, the z-score is 3.11 (active).

Regarding `CC(c1ccco1)N(C(=O)c1ccccc1NS(=O)(=O)c1ccc(Cl)cc1)c1ccccn1` (stereo not given), the z-score is -0.362.

For `Cc1ccc(OCC(=O)NNC(=O)C(C)Sc2ncnc3sc(C)c(C)c23)cc1` (stereo not given), the z-score is 7.7 (active).

In turn, `N#Cc1cccc(Oc2ccc(-c3cnc4ccccc4n3)cc2)c1C#N` yielded a z-score of 0.258.

Take `CC(C)(C)c1cnnn1-c1ccc(-c2csc(N)n2)cc1`: the z-score is -0.0644.

Regarding `CCc1ccc(NCc2nc3ccccc3c(=O)[nH]2)cc1`, the z-score is -0.644.

The compound `O=C(NC1CCCCC1)N(C1=NCCCCC1)c1ccc(Br)cc1` yielded a z-score of -0.204.

On to `NC(=O)CSc1nnc(-c2ccc(S(=O)(=O)N3CCCC3)cc2)o1`, for which the z-score came to -0.271.

For `O=C(COc1ccc(Cl)cc1Cl)Nc1noc2ccccc12`, the z-score is 12.9 (active).

`CN(C)c1ccnc2sc3c(NCC(O)CO)ncnc3c12` (stereo not given) registered a z-score of -0.106.

Compound `Cc1ccc(-n2c(N)c(C(=O)NCc3ccco3)sc2=S)cc1` gave a z-score of -0.322.

In turn, `CCOC(=O)C1=C(C)NC(C)=C(C(=O)OCC)C1C(=O)OCC(=O)N1c2ccccc2CC1C` (stereo not given) returned a z-score of 2.55.

`COc1cccc(CNC(=O)C2(C)Oc3ccccc3NC2=O)c1` (stereo not given): the z-score is -0.3.

The compound `CCOc1ccc(C2c3c(oc4ccccc4c3=O)C(=O)N2CCCN2CCOCC2)cc1` (stereo not given) returned a z-score of -0.851.

As to `C/C(=N\NC(=S)NCCc1ccccc1)c1ccc(Cl)cc1`, the z-score was 1.16.

`COC(=O)c1c(NC(=O)c2cccs2)sc2c1CCC(C)C2` (stereo not given) registered a z-score of -0.363.

On to `CC1(C)C2CC=C(/C=N/n3cnnc3)C1C2` (stereo not given), for which the z-score is 2.

For `COC(=O)C1C2C=CC3(CN(C4CCCC4)C(=O)C13)O2` (stereo not given), the z-score is -1.65.

In turn, `COc1cccc(Nc2ncnc3ccccc23)c1` returned a z-score of -0.25.

On to `Clc1cccc(Cl)c1Cn1cnc(=NCc2ccco2)c2[nH]cnc21`, for which the z-score was -0.33.

Compound `O=C1c2ccccc2C(Nc2ccc3c(c2)OCCO3)N1c1ccccn1` (stereo not given) displayed a z-score of 0.814.

For `C#CC(CO)N(CCN(Cc1ccccc1)C(C#C)CO)Cc1ccccc1` (stereo not given), the z-score came out at 2.19.

`O=C(NCc1ccco1)c1ccc(S(=O)(=O)c2cccc(S(=O)(=O)N3CCOCC3)c2)cc1` registered a z-score of 0.0723.

The compound `CC(=O)O/N=C(/c1nonc1N)N1CCN(c2ccc([N+](=O)[O-])cc2Cl)CC1` returned a z-score of -0.222.

For `CCOc1ccc(C(=O)C(c2ccccc2)N2CCOCC2)cc1` (stereo not given), the z-score was -0.418.
